Molecules are shown by their SMILES. Results filed as inconclusive are left out. A call without a number means that no potency is given here. Unmarked numbers belong to inactive results. Active and inactive are the calls of the source. Calls follow the shape of the dose curve; as a rule, active = well fitted inhibition curve with a large enough effect; inconclusive = small, poorly fitted or top-dose-only effect; inactive = no such curve, though single readings can be large or run the other way. Peptide text beside a SMILES is read from it.

In this test the target is Retinaldehyde dehydrogenase 3 (Homo sapiens) (UniProt P47895). The experiment in a line: qHTS for Inhibitors of the Aldehyde Dehydrogenase Family (ALDH1A3) Primary screen (AID 2061315). As to conditions: ALDH inhibition qHTS; series mostly up to 56 µM. On the technique in general: In qHTS, concentration-response curves come from the screen itself.
As for `CC1CCCC2OC2C(=O)c2c(O)cc(O)cc2CC(=O)O1` (stereo not given), the Potency entry is “inactive”.
In the case of `Cc1nc(NC(=O)N2CCCC2C(N)=O)sc1-c1csc(C(C)(C)C)n1` (stereo not given), the Potency result was “inactive”.
With `C[C@@H]1O[C@@H](O[C@@H]2[C@@H](O)[C@H](O[C@@H]3[C@@H](O)[C@@H](O)[C@H](O[C@H]4[C@H](OC(=O)[C@]56CCC(C)(C)C[C@H]5C5=CCC7[C@@]8(C)C[C@H](O)[C@H](O[C@@H]9O[C@H](C(=O)O)[C@@H](O)[C@H](O)[C@H]9O)[C@@](C)(CO)C8[C@H](O)C[C@@]7(C)[C@]5(C)CC6)OC[C@H](O)[C@@H]4O)O[C@H]3C)OC[C@H]2O)[C@H](O)[C@H](O)[C@H]1O` (stereo not given in full), the activity change, negative = inhibition is 15.6% [at 11.2 µM].
In the case of `CC(C)c1ccc2c(c1)C(O)CC1C(C)(C(=O)O)CCCC21C` (stereo not given), the Potency result is “inactive”.
Take `C=C1C(=O)OC[C@H]2C(C(=O)O)=CC3CC(C)(C)C[C@@]132` (stereo not given in full): the Potency entry is “inactive”.
Regarding `C=CCc1cc(OC)c(OC(C)C(O)c2ccc(O)c(OC)c2)c(OC)c1` (stereo not given), the Potency entry is “inactive”.
Still for that read-out and setting: the value for `C[C@@H]1C(=O)O[C@H]2[C@H]1CC[C@@]1(C)C(=O)C=C[C@@](C)(O)[C@H]21` was “inactive”; that for `CC1(CO)CCCC2(C)C3COC(=O)C3=CC(O)C12` (stereo not given) was “inactive”.
Still for that read-out and setting: the value for `CC1=C2C[C@@]3(C)[C@@H](CCC[C@@H]3C)C[C@@]2(O)OC1=O` was “inactive”; that for `CC1=C(C(=O)OCc2ccccc2)C(c2ccc(-c3ccccc3)cc2)NC(=O)N1CCCCCC(=O)O` (stereo not given) was “inactive”; that for `COc1cc(/C=C2\CCCN([C@@H](C)c3ccc(F)cc3)C2=O)ccc1-n1cnc(C)c1` was “inactive”.
For the compound `COCCOCCOc1ccc(C2=N[C@@](C)(C(=O)O)CS2)c(O)c1`, the Potency result was “inactive”.
On the same count and under the same terms, in the case of `CCCCS(=O)(=O)N[C@@H](Cc1ccc(OCCCCC2CCNCC2)cc1)C(=O)O` it was “inactive”; in that of `N#Cc1cccc(-c2nc(-c3cccnc3)no2)c1`, “inactive”.
Turning to `C[C@]1(O)CC[C@@H]2C(C(=O)O)=CO[C@@H](O[C@@H]3O[C@H](COC(=O)/C=C/c4ccc(O)c(O)c4)[C@@H](O)[C@H](O)[C@H]3O)[C@@H]21`, the Potency entry is “inactive”.
The same measure, in the same setting: in the case of `OC1COC(OCC2OC(OCCc3ccccc3)C(O)C(O)C2O)C(O)C1O` (stereo not given) it was “inactive”; in that of `C[C@@H]1CN(Cc2ccccc2)C[C@H]1c1nc2c(cnn2C2CCOCC2)c(=O)[nH]1`, “inactive”; in that of `C=Cc1ccc(O[C@@H]2O[C@H](CO[C@@H]3O[C@@H](C)[C@H](O)[C@@H](O)[C@H]3O)[C@@H](O)[C@H](O)[C@H]2O)cc1`, “inactive”.
Same read-out and setting: the value for `C[C@@H]1CC[C@@]2(OC1)O[C@H]1C[C@H]3[C@@H]4CC=C5C[C@@H](O)CC[C@]5(C)[C@H]4CC[C@]3(C)[C@H]1[C@@H]2C` was “inactive”; that for `C[C@]12CC[C@@H]3c4ccc(O)cc4CC[C@H]3[C@@H]1C[C@@H](O[C@@H]1O[C@H](C(=O)O)[C@@H](O)[C@H](O)[C@H]1O)[C@@H]2O` was “inactive”; that for `CC(=C\C(C)O)/C=C(\C)C(=O)CC1CC(CC(N)=O)CC(=O)O1` (stereo not given) was “inactive”.
On the same count and under the same terms, in the case of `CC1NC(=O)CNC(=O)C(C(C)C)NC(=O)C2CCCN2C(=O)C(C(C)C)NC(=O)C(Cc2c[nH]c3ccccc23)NC1=O` (stereo not given) (cyclo(GAWVPV); configuration not given here) it was “inactive”; in that of `C/C(CO)=C1/CCC23COC(C2)C(O)(C(=O)O)CCC13` (stereo not given), “inactive”.
Take `CC(=O)O[C@H]1[C@H](C)[C@@H](O)[C@H]2[C@@H]1C=C(C(=O)O)[C@H]1C[C@@H]3[C@H]([C@H]21)[C@H]1C(=O)O[C@@H]2CC[C@@]3(C)O[C@]1(O)[C@@H]2C`: the Potency result was “inactive”.
Regarding `C=C1CO[C@@]2(O[C@H]3CC4C5CC=C6C[C@@H](O)C[C@@H](O[C@@H]7OC[C@H](O)[C@H](O[C@@H]8OC[C@@H](O)[C@H](O)[C@H]8O)[C@H]7O[C@@H]7O[C@@H](C)[C@H](OC(C)=O)[C@@H](OC(C)=O)[C@H]7OC(C)=O)[C@]6(C)C5CC[C@]4(C)[C@@H]3[C@@H]2C)[C@@H](O)[C@H]1OC1OC(C)C(O)C(O)C1O` (stereo not given in full), the activity change, negative = inhibition is -6.16% [at 11.2 µM].
For `CNc1nc(Cc2ccccc2)nc2c1CCNC[C@@H]2C`, the Potency entry is “inactive”.
Take `COC(=O)C1=C2Nc3ccccc3C23CCN2CCCC(C(C)O)(C1)C23` (stereo not given): the Potency result was “inactive”.
Turning to `CC1(O)CC(O)C2(O)C=COC(O[C@@H]3O[C@H](CO)[C@@H](O)[C@H](O)[C@H]3O)C12` (stereo not given in full), the Potency result was “inactive”.
In the case of `CC1=C2C(=O)C=C(CO)[C@@H]2[C@H]2OC(=O)[C@H](C)[C@@H]2[C@@H](O)C1`, the Potency entry is “inactive”.
In the case of `N#Cc1ccc2ncnc(NCCc3ccccc3)c2c1`, the Potency entry is “inactive”.
Same read-out and setting: in the case of `CC1CCC2(NC1)OC1C(O)C3C4CCC5CC(O[C@@H]6O[C@H](CO)[C@@H](O)[C@H](O)[C@H]6O[C@@H]6O[C@@H](C)[C@H](O)[C@@H](O)[C@H]6O)CCC5(C)C4CCC3(C)C1C2C` (stereo not given in full) it was “inactive”; in that of `CC1=C(CCC(C)CC(=O)O)[C@@]2(C)CCCC(C)(C)C2CC1=O` (stereo not given in full), “inactive”.
Still for that read-out and setting: the value for `COC(=O)c1cc(OC)c(O[C@@H]2O[C@@H](C)[C@H](O)[C@@H](O)[C@H]2O)c(OC)c1` was “inactive”; that for `C=C1CCC[C@]2(C)CC/C(=C(/CO)C(=O)OC)C[C@@H]12` was “inactive”; that for `C/C=C(\C)C(=O)O[C@H]1[C@H](O)[C@]2(COC(C)=O)[C@H](O)C[C@]3(C)C(=CCC4[C@@]5(C)CC[C@H](O[C@@H]6O[C@H](C(=O)O)[C@@H](O[C@@H]7O[C@H](CO)[C@@H](O)[C@H](O)[C@H]7O)[C@H](O)[C@H]6O[C@@H]6O[C@H](CO)[C@@H](O)[C@H](O)[C@H]6O)[C@](C)(CO)C5CC[C@]43C)[C@@H]2CC1(C)C` (stereo not given in full) was “inactive”.
Turning to `COc1cc2c(c(O)c1OC/C=C(\C)CC/C=C(/C)CCC=C(C)C)CN(C(CCC(=O)O)C(=O)O)C2=O` (stereo not given), the Potency result was “inactive”.
Same read-out and setting: in the case of `CC(=O)O[C@@]1(C)C[C@@H](O)[C@]2(O)C=CO[C@@H](O[C@@H]3O[C@H](CO)[C@@H](O)[C@H](O)[C@H]3O)[C@@H]21` it was “inactive”; in that of `OC[C@H]1O[C@@H](O[C@H]2[C@H](OCc3ccccc3)O[C@H](CO[C@@H]3OC[C@@H](O)[C@H](O)[C@H]3O)[C@@H](O)[C@@H]2O)[C@H](O)[C@@H](O)[C@@H]1O`, “inactive”; in that of `CN[C@H](C(=O)N[C@H](C(=O)N(C)[C@H](/C=C(\C)C(=O)O)C(C)C)C(C)(C)C)C(C)(C)c1ccccc1`, “inactive”.
As for `O=c1[nH]ccc2cc(OC3CCNCC3)ccc12`, the Potency result was “inactive”.
